Most compounds without a hit are left out; they make up all but 3.6% or so of the library.
A549 viability = Nrf2 qHTS screen for inhibitors: counterscreen for cytotoxicity; A549 ARE-Fluc cells, CellTiter-Fluor viability, 18-24 h; Potency, µM (highest dose often 46 µM), for inactives: at the highest dose activity change, negative = cytotoxicity, usual class: inhibitors; hit rate 0.16% among 390,000; AID 504648, 2011; note: % is set by controls: 0 for no effect and ±100 for the full control effect
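Cytotoxicity counterscreen: CellTiter-Fluor fluorescence was measured in A549 ARE_Fluc cells after 18-24 h of compound exposure in a concentration series. The subsequent BugLite luminescent read reports ARE-luciferase activity.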
HepG2 tox = qHTS for Inhibitors of TGF-b: Cytotox Counterscreen; Potency, µM (series often up to 46.1 µM), without a hit: top-dose activity change, negative = cytotoxicity, hits mostly cytotoxic; HepG2 CAGA-GFP viability, ATP luminescence, 18 h; hit rate 0.76% among 410,000
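CellTiter-Glo luminescence gave cytotoxicity after 18 hours at 37 degrees C. The cells were HepG2 CAGA-GFP in 1% FBS DMEM, stimulated with 500 pg/mL TGF-beta after compound addition. %Activity was normalised to no-cell wells (complete cell-killing) and DMSO (no toxicity), and curves were fitted and classified.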
TGFb SMAD3 inh = qHTS for Inhibitors of TGF-b | Potency, µM (doses to about 46.1 µM), for inactives: top-dose activity, negative = inhibition, actives largely listed as inhibitors | hit rate 1.2% among 410,000 | HepG2 CAGA-GFP TGF-b/SMAD3 reporter, GFP fluorescence, 18 h; TGF-beta stimulated, 500 pg/mL final; note: % is set by controls: 0 for no effect and ±100 for the full control effect; nearly all actives have a fitted effect of over 65% in size
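Inhibition was scored as loss of TGF-beta-induced (500 pg/mL final, 18 hours, 37 degrees C) GFP in HEPG2 cells carrying a CAGA-GFP reporter, in DMEM with 1% FBS. Well GFP was summed per cell; Activity was normalised to unstimulated and stimulated DMSO wells, then concentration-response fitting.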
Nrf2 inh = Nrf2 qHTS screen for inhibitors. A549 ARE-Fluc reporter, luciferase luminescence, 18-24 h. Potency, µM (highest dose often 46 µM), for inactives: at the top dose activity change, negative = inhibition, most hits filed as inhibitors. hit rate 2.1% among 360,000. AID 504444, 2011; note: % is set by controls: 0 for no effect and ±100 for the full control effect; nearly all actives have a fitted effect of over 60% in size
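In this cell-based qHTS, ARE-driven firefly luciferase in A549 cells reports Nrf2 activity; the luminescent signal after BugLite lysis is the measured value, with a prior CellTiter-Fluor read for cell health.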
Nrf2 ARE act = qHTS of Nrf2 Activators; hit rate 0.31% among 410,000; Potency, µM (doses to about 46.1 µM), for the others: at the highest dose activation, usual class: activators; AREc32 ARE-luciferase reporter (MCF7-derived line), luminescence, 24 h; note: % of control where 0% means no effect; nearly all actives have a fitted effect of over 65% in size
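AREc32 cells carrying an ARE-driven firefly luciferase, 1000 cells/well in OPTI-MEM with 5% FBS, dosed after overnight attachment and incubated 24 hr at 37 deg C. Steady-Glo luminescence read after 30 min at RT.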
An asterisk follows results filed as active; u = inconclusive; x = no result shown; ! = a repeat was not active; [ ] = another dose, or the depositor's remark. Calls come from the whole dose curve; as a rule, active = well fitted curve in the direction sought with a large enough effect; inconclusive = small, poorly fitted or top-dose-only effect, or another doubt; inactive = no such curve, though single readings can be large; an effect the other way counts as inactive or inconclusive. Potency is the fitted concentration of half-maximal effect.

SMILES	A549 viability	HepG2 tox	TGFb SMAD3 inh	Nrf2 inh	Nrf2 ARE act
CCCc1cc(=O)[nH]c(SCC(=O)C(C)(C)C)n1	-1%	-5%	-6%	-6%	0%
CC1CCC(NC(=O)CCc2cn(Cc3ccccc3Cl)c3ccccc23)CC1 (configuration not stated)	6%	-21%	16µM*	-12%	4%
Cc1ccc2c(c1)C(=O)C(=O)N2CCCOc1ccccc1	-1%	-38%	18µM*	1%	2%
Cn1cc(CN(C(=O)Nc2ccc(Cl)c(Cl)c2)C2CCCCC2)c2ccccc21	7%	-5%	-5%	u	3%
O=C(Nc1ccccc1C(=O)N/N=C/c1ccco1)c1ccccc1	1%	-41%	11%	4%	3.5µM*
CCOc1ccc(C2=C(C(C)=O)Sc3nnc(C)n3N2C(C)=O)cc1	u	-58%	7.9µM*	u	23%
CSc1ncc(Cl)c(C(=O)Nc2c(C)cccc2C)n1	-1%	16%	-2%	-13%	0%
O=C(CNc1ccc2ccccc2c1)N/N=C/c1ccc([N+](=O)[O-])o1	-3%	7.9µM*	8.9µM*	-5%	16%
O=C(Nc1cccc2cccnc12)c1ccc(F)cc1	1%	-5%	u	u	13µM*
C=CCc1cccc(/C=N/c2ncn[nH]2)c1O	-10%	-8%	1%	-7%	-1%
CCNS(=O)(=O)c1ccc(CCC(=O)N2CCN(c3ccccc3)CC2)cc1	-8%	6%	21%	u	3%
COc1ccc(-n2cc(-c3ccc4c(c3)OCO4)n(CC(=O)Nc3cccc(C)c3C)c2=O)c(OC)c1	u	-26%	u	13µM*	-1%
O=C(Cn1ncc2ccsc2c1=O)N1CCN(c2ccccc2)CC1	3%	-15%	16%	u	-1%
CCOC(=O)/C=C1\CN(Cc2cc(OC)c(OC)c(OC)c2)S(=O)(=O)c2ccccc21	-9%	-18%	-25%	u	6%
CC(C)Cn1c(N)c(C=O)c(=O)[nH]c1=O	2%	-4%	-2%	u	1%
CC(=O)N1c2ccc(S(=O)(=O)NCCC(=O)NCCc3ccc(Cl)cc3)cc2CC1C (configuration not stated)	-8%	-16%	-20%	21µM*	0%
CCCC(=O)N1CCN(c2ccc(NC(=O)c3cc4ccccc4o3)cc2Cl)CC1	u	-9%	-12%	13µM*	-4%
Cc1ccccc1-n1nnnc1Sc1nnnn1-c1ccccc1	1%	-35%	u	-8%	-2%
CCOC(=O)c1cn(-c2c(Cl)cccc2Cl)c2cc(Cl)c([N+](=O)[O-])cc2c1=O	8%	-14%	3%	5%	11µM*
O=C(NCCc1nc2ccccc2n1CCOc1ccccc1)C1CCCCC1	u	-3%	u	26µM*	x
CC(=O)[C@@]1(O)Cc2c(O)c3c(c(O)c2[C@H](O[C@H]2C[C@H](N)[C@H](O)[C@H](C)O2)C1)C(=O)c1ccccc1C3=O	x	-131%	-44%	x	-2%
CC(C)COc1ccc(C(=O)Nc2sc3c(c2C(=O)O)CC(C)(C)OC3)cc1	u	-13%	-20%	5.8µM*	0%
O=C(CN(CC1CCCO1)C(=O)CNS(=O)(=O)c1ccc(F)cc1)NCc1ccccc1 (configuration not stated)	5%	8%	-3%	3%	-1%
COc1ccc([N+](=O)[O-])cc1NC(=O)CSc1ccc2ccccc2c1	-16%	-1%	-11%	18µM*	u
O=C1Nc2c(ccc(Cl)c2Cl)C(=O)C1(F)c1ccccc1 (configuration not stated)	-1%	-21%	-2%	u	u
CCC(C)NC(C(=O)Nc1ccc(Cl)c([N+](=O)[O-])c1)c1ccccc1 (configuration not stated)	1%	-22%	u	-5%	4%

Assay outcomes from PubChem BioAssay.
